High-throughput results as filed in PubChem BioAssay.
SMN2 splice enh – increases expression of the SMN2 splice variant; HEK293 SMN2-luciferase splicing reporter, luminescence, 30-36 h; Potency, µM (top dose mostly 46.1 µM), without a hit: at the highest dose activity change, positive = activation, actives largely listed as activators; 2.8% of 210,000 active; AID 1458; note: % of control where 0% means no effect; nearly all actives have a fitted effect of over 55% in size
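HEK293 cells carry an SMN2 minigene-luciferase reporter in which exon 7 inclusion puts luciferase in frame. Cells were seeded at 2000 cells/well, attached for 10-12 hours, then exposed to compounds for 30-36 hours at 37C before ONE-Glo luminescence.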
Rab9 prom act – Rab9 promoter activation. Huh7 Rab9 promoter-luciferase reporter, luminescence, 24 h. Potency, µM (titrated, usually from 9.22 µM), for inactives: at the top dose activation, negative = inhibition, usual class: activators. 2.8% of 320,000 active; note: % of control where 0% means no effect; nearly all actives have a fitted effect of over 60% in size
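Promoter activation is measured as luciferase luminescence in Huh7 cells stably transfected with a Rab9 promoter–luciferase construct, following 24 h compound exposure at 37 °C and 10 min reagent incubation at ambient temperature.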
NPC1 prom act – NPC1 promoter activation; Potency, µM (titrated, usually from 9.22 µM), without a hit: at the top dose activation, usual class: activators; 2.4% of 320,000 active; Huh7 NPC1 promoter luciferase reporter, 24 h; AID 485313; note: % of control where 0% means no effect; nearly all actives have a fitted effect of over 60% in size
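Stably transfected Huh7 (NPC1 promoter→luciferase), 1500 cells/well in Opti-MEM + 10% FBS, 2 h settle, then compound 24 h at 37 °C. Luminescence after 10 min with Amplite reagent.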
FLuc modulator – firefly luciferase modulation, counter-screen for miR-21 project; purified FLuc, Km substrates, luminescence inhibition; 6.9% of 360,000 active; Potency, µM (top dose mostly 57.5 µM), for inactives: at the top dose activity change, negative = inhibition, usual class: inhibitors; P08659;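 note: plate controls were vehicle for no effect and reference inhibitor for full effect; nearly all actives have a fitted effect of over 55% in size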
Target sequence (P08659 whole entry, looked up): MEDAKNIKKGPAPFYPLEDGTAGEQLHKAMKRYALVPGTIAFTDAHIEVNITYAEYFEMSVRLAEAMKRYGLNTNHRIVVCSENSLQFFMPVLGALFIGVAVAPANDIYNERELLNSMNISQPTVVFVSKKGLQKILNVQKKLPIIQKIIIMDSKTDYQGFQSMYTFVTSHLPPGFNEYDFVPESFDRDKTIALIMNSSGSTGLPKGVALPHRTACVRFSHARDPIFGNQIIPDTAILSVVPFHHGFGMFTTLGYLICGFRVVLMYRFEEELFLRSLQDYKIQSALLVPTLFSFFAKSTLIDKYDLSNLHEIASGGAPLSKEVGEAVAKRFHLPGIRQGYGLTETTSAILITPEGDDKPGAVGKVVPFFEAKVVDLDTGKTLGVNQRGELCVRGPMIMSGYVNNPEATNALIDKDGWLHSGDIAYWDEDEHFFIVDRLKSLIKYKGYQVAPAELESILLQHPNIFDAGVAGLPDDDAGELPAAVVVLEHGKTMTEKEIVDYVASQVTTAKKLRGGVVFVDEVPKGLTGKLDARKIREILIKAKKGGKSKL
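Purified P. pyralis luciferase, 10 nM final, with Km-level 10 uM D-luciferin and 10 uM ATP in 50 mM Tris acetate pH 7.5, 10 mM Mg acetate, 0.01% Tween-20, 0.05% BSA; 6-point qHTS titration about 60 µM downward; luminescence read.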
KinaseGlo FLuc – Kinase-Glo luciferase inhibition (counter-screen); Q27757; Kinase-Glo luciferase, ATP luminescence, 8 min; Potency, µM (titrated, usually from 38.3 µM), for the others: at the highest dose activity change, negative = inhibition, usual class: inhibitors; 0.28% of 200,000 active; AID 1379; note: % is set by controls: 0 for no effect and ±100 for the full control effect; nearly all actives have a fitted effect of over 60% in size
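Substrate mix (final 50 mM imidazole pH 7.2, 50 mM KCl, 7 mM MgCl2, 10 uM ATP, 0.01% Tween 20, 0.05% BSA) plus pin-tool compound, then Kinase-Glo detection mix; 8 min ambient, luminescence read.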
ELG1 genotoxic – genotoxicity induction in ELG1-luciferase HEK293T cells. HEK293T ELG1-luciferase reporter, luminescence, 16 h. Potency, µM (series often up to 46 µM), for inactives: top-dose activity change, positive = activation, actives largely listed as activators. 1.3% of 330,000 active. AID 504466; note: % of control where 0% means no effect; nearly all actives have a fitted effect of over 60% in size
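Genotoxic stress is detected as increased luminescence from luciferase-tagged ELG1 in HEK293T cells, measured with ONE-Glo after a 16 hr treatment at 37 °C.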
Active calls of the source: *; ? = inconclusive; . = no result shown; [ ] = remark or other dose. Sampled rows, rich in hits. Any-hit rate of the full collection: about 7.3%. Calls come from the whole dose curve; as a rule, active = well fitted curve in the direction sought with a large enough effect; inconclusive = small, poorly fitted or top-dose-only effect, or another doubt; inactive = no such curve, though single readings can be large; an effect the other way counts as inactive or inconclusive. Potency is the fitted concentration of half-maximal effect.

SMILES | SMN2 splice enh | Rab9 prom act | NPC1 prom act | FLuc modulator | KinaseGlo FLuc | ELG1 genotoxic
CC(=O)Nc1cccc(/C(C)=N/NC(=O)c2cccs2)c1 | ? | 2% | 1% | 19µM* | 1% | ?
COc1cc(O)c2c(=O)c3c(OC)c(O)ccc3oc2c1 | . | 8% | 2% | 19µM* | -1% | ?
CS(=O)(=O)Nc1cccc(-c2cnc3ccccc3n2)c1 | . | 4.5µM* | 3.2µM* | 19µM* | . | ?
Cc1oc2ccc(O)c(CN(C)Cc3ccccc3)c2c1C(=O)Nc1cccc(C(F)(F)F)c1 | -91% | . | . | 5% | . | .
CC(C)OC(=O)Nc1ccc(-c2ccc(NC(=O)OC(C)C)cc2Cl)c(Cl)c1 | . | 3% | -2% | 2% | . | 2%
COc1ccc(C(CNC(=O)c2ccco2)N2CCOCC2)cc1 (stereo unspecified) | . | 3% | -2% | . | . | 7%
S=C(Nc1ccc2cn[nH]c2c1)Nc1ccc2cn[nH]c2c1 | -8%[9.22 µM] | . | . | . | -5%[7.66 µM] | .
COc1ccc(/C=C/c2nc(C#N)c(N3CCCCC3)o2)cc1OC | -8% | . | . | ? | . | .
NC(=O)c1c(NC(=O)c2ccncc2)sc2c1CCCCCC2 | . | 0% | -5% | 12µM* | . | -4%
O=C(O)c1ccc(C(=O)c2ccccc2)c(C(=O)O)c1 | 4%[9.22 µM] | . | . | . | -11%[7.66 µM] | .
CS(=O)(=O)N1N=C(c2ccccc2)CC1c1ccc2c(c1)OCO2 (stereo unspecified) | ? | 2.8µM* | 3.5µM* | 21µM* | -4% | ?
Cc1c(CC(=O)O)c(=O)oc2cc(OCc3ccc(Cl)cc3)ccc12 | . | 15% | 12% | 8.5µM* | . | 6%
COc1ccc(-c2cc3nc(C)cc(NCCO)n3n2)cc1 | -17% | ? | -1% | 11µM* | 1% | 9%
CSCc1ccc(C(=O)Nc2cccc(C)c2C)cc1 | 20µM* | ? | ? | 12µM* | -3% | ?
S=c1[nH]nc(-c2cccs2)n1/N=C/c1cn(-c2ccccc2)nc1-c1cccs1 | . | ? | ? | 0.67µM* | . | ?
COc1cccc(NC(=O)Cn2c(=O)n(CCCCC(=O)NCc3ccc4c(c3)OCO4)c(=O)c3ccccc32)c1 | -17% | . | . | 3% | . | .
CCCCN(C)S(=O)(=O)c1ccc(NC2=NS(=O)(=O)c3ccccc32)cc1 | -17% | . | . | 5% | . | .
COc1ccc(-c2oc(=O)c3cc(OC)c(OC)cc3c2/C=C/c2ccc(OC(C)=O)cc2)cc1 | . | . | . | . | . | 2%
CC1(C)CC(=O)c2cnc(N3CCc4ccccc4C3)nc2C1 | -35% | ? | 2.8µM* | 2.7µM* | -1% | 1.8µM*
O=c1[nH]c2ccccc2nc1/C=C/c1ccccc1 | . | 1.8µM* | 4µM* | 1.9µM* | . | ?
Cc1ccc(/C=N/NC(=O)c2ccncc2)cc1 | . | 6% | -1% | ? | . | -5%
COc1cccc(CNc2ccc3c(c2)nc(C)n3C)c1OC | . | ? | ? | 24µM* | . | ?
NS(=O)(=O)c1ccc(N=Cc2c(O)c3ccccc3oc2=O)cc1 | -4% | 0% | -4% | -3% | -1% | -6%
O=c1ncn(-c2ccc(F)cc2)c2ncccc12 | 4% | -3% | 1% | 0% | -4% | 4%
Cc1ccc(CNC(=O)c2cc(-c3ccc(C)cc3)nc3n[nH]c(-c4cccc([N+](=O)[O-])c4)c23)cc1 | . | . | . | -1% | . | .
SMILES | SMN2 splice enh | Rab9 prom act | NPC1 prom act | FLuc modulator | KinaseGlo FLuc | ELG1 genotoxic
Cc1cc(C(=O)CCl)c(C)n1-c1cccc(S(=O)(=O)N2CCOCC2)c1 | -44% | -1% | -2% | 6% | 0% | 16%
CCOc1ccc(OCc2ccc(C(=O)N(CC)CC)cc2)cc1 | 24% | ? | ? | 15µM* | -1% | 6%
CCc1nc2ccc(Cc3ccc4nc(CC)[nH]c4c3)cc2[nH]1 | . | 10% | -1% | 12µM* | . | 0%
O=C(CN1C(=O)/C(=C/c2ccco2)SC1=S)Nc1ccc(C(=O)O)c(O)c1 | . | 2% | 0% | 19µM* | . | 4%
COc1ccc(CNC(=O)CCc2c(C)nn(-c3ccc(N4CCCCC4)nn3)c2C)cc1 | . | . | . | -19% | . | .
COc1ccc(CCNC(=O)Cn2nnc(C(=O)Nc3ccc(Br)cc3)c2N)cc1OC | . | -7% | -1% | 9.5µM* | . | -3%
Cc1cc(/C=C2/NC(=O)N(Cc3ccccc3F)C2=O)c(C)n1C(C)C | 0% | -2% | -2% | ? | -3% | -3%
CCCCCC(=O)Nc1cccc(C2=NOC3(C2)C[C@H](C(N)=O)N(C(=O)COc2ccc(Cl)cc2)C3)c1 (stereo partly specified) | . | -6% | -9% | -16% | . | -15%
COc1cc(NC(=O)C2CCCN(S(=O)(=O)c3cn(C)cn3)C2)cc(OC)c1 (stereo unspecified) | . | . | . | -1% | . | .
COc1cc(Cl)c(C)cc1NC(=O)c1cc(CN2CCOCC2)on1 | . | . | . | -6% | . | .
CCCS/C(N)=N/N=C/c1ccccc1O | 11µM* | 2.5µM* | 2.8µM* | 9.5µM* | -2% | 3.2µM*
Cc1cc(-c2ccccc2)nc2cc(C(=O)Nc3cc(C(F)(F)F)ccc3Cl)nn12 | -5% | . | . | -1% | . | .
Cc1cc(C)nc(N/N=C/c2ccccc2Cl)n1 | . | ? | 22% | ? | . | 15%
CSC1=NC(=O)/C(=C/c2ccc(SC)cc2)S1 | -13% | 6% | -1% | 9.5µM* | -2% | 8%
Cc1ccc(NC(=O)c2nc(S(=O)(=O)Cc3ccc(F)cc3)ncc2Cl)cc1C | . | . | . | -1% | . | .
CCOC(=O)c1oc2ccccc2c1N | 8% | 5% | -22% | -8% | 3% | 6%
COc1cc(C)nc(N2CCCC(C(=O)NC3CCC(C)CC3)C2)n1 (stereo unspecified) | ? | 4µM* | 3.2µM* | 11µM* | 3% | ?
O=C(c1cccc(F)c1)N1CCN(C(=O)c2cc(-c3ccc(Cl)cc3Cl)on2)CC1 | . | -3% | 0% | 11µM* | 2% | -5%
CCN(CC)c1ccc(C2C(C(=O)OC)=C(C)NC(C)=C2C(=O)OC)cc1 | 1% | -8% | -4% | 0% | -4% | 4%
CC(C)(CC(=O)Nc1ccccc1)C(=O)O | -2%[9.22 µM] | . | . | . | 0%[7.66 µM] | .
COc1cc(/C=C/C(=O)Nc2cccc(S(=O)(=O)NC3=NCCCCC3)c2)ccc1OCC#N | . | 1% | 1% | -5% | . | -21%
CCOc1ccc(-c2ccc(SCC(=O)Nc3nnc(CC)s3)nn2)cc1 | 11µM* | ? | ? | 0.6µM* | 0% | ?
COc1ccc(-c2cc(C(=O)N3CCN(c4ncccn4)CC3)c3ccccc3n2)cc1 | . | ? | ? | 0.67µM* | . | 0%
Cc1nn2c(-c3ccncc3)ccnc2c1Cl | -3% | -4% | -5% | -2% | -1% | 7%
Fc1ccccc1-c1csc(-c2cccnc2)n1 | . | ? | ? | 15µM* | . | ?
COc1ccc(-c2cn3c(C)c(C(=O)Nc4cccc(C)n4)sc3n2)cc1 | ? | 2% | 0% | 12µM* | -2% | -12%
CCc1cccc2c(C(=O)COC(=O)c3ccccc3)c[nH]c12 | 26% | ? | ? | 2.4µM* | 1% | ?
